Assay [1] in a line: compound effects on lung adenocarcinoma cell viability – A549, calcein-AM fluorescence, 48 h, basal, profiling panel (AID 1162). Further: test concentration not given here. The following applies: higher = more signal.
Assay [2] can be described thus: compound effects on differentiated 3T3-L1 adipocyte viability – cell-based, 3T3-L1 adipocytes, calcein-AM fluorescence, 48 h, basal, profiling panel (AID 1163). Further: test concentration not given here. The conditions noted are these: 3T3-L1 adipocytes viability, higher = more signal.
The nature of assay [3]: compound effects on hepatocellular carcinoma cell viability – HepG2, calcein-AM fluorescence, 48 h, basal, profiling panel (AID 1164). Further: test concentration not given here. The following applies: higher = more signal.
The nature of assay [4]: compound effects on multiple myeloma cell viability – MM1S, calcein-AM fluorescence, 48 h, basal, profiling panel (AID 1165). Further: test concentration not given here. The conditions noted are these: higher = more signal.
A short description of assay [5]: calcein-AM signal in unstimulated myeloma cells – cell-based, calcein-AM fluorescence, 48 h, PK04 Diversity Set, profiling panel (AID 1166).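 Further: cells grown under basal conditions without added stimulus; test concentration not given here.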 The following applies: RPMI8226 myeloma viability, higher = more signal.
A short description of assay [6]: JC-1 mitochondrial signal, unstimulated HepG2 cells – cell-based, JC-1 fluorescence, 24 h, 100 nL compound, profiling panel (AID 1167). Further: test concentration not given here. The following applies: HepG2 mitochondrial potential, higher = more signal.
Assay [7] in a line: JC-1 mitochondrial signal, unstimulated adipocytes – cell-based, JC-1 fluorescence, 3T3-L1 adipocytes, 24 h, 100 nL compound, profiling panel (AID 1168). Further: test concentration not given here. The conditions noted are these: JC-1 mitochondrial fluorescence, higher = more signal, called active from +8 up or from −8 down.
Assay [8] can be described thus: JC-1 mitochondrial signal, unstimulated myeloma cells – cell-based, JC-1 fluorescence, RPMI8226, 24 h, 100 nL compound, profiling panel (AID 1169). Further: test concentration not given here. The conditions noted are these: JC-1 mitochondrial potential fluorescence, higher = more signal.
Assay [9] is described as follows: JC-1 mitochondrial signal, unstimulated MM1S myeloma – cell-based, JC-1 fluorescence, 24 h, 100 nL compound, profiling panel (AID 1170). Further: test concentration not given here. The following applies: MM1S mitochondrial potential, higher = more signal.
The nature of assay [10]: resazurin metabolic signal in A549 cells – cell-based, resazurin fluorescence, 24 h, PK04 Diversity Set, profiling panel (AID 1171). Further: test concentration not given here. The conditions noted are these: A549 viability, higher = more signal, called active from +8 up or from −8 down. On the technique in general: Alamar Blue is a resazurin reagent that responds to reducing activity.
Assay [11] in a line: resazurin metabolic signal in HepG2 cells – cell-based, resazurin fluorescence, 24 h, PK04 Diversity Set, profiling panel (AID 1172). Further: test concentration not given here. The conditions noted are these: HepG2 viability, higher = more signal.
Assay [12] is described as follows: budding yeast growth changes without added modifier – OD600, strain BY4716, 24 h, basal condition, primary screen (AID 1173). The following applies: S. cerevisiae BY4716 growth, OD600, 24 h; higher = more signal, called active from +8 up or from −8 down.
A short description of assay [13]: viability profiling in MM1S myeloma cells – cell-based, resazurin fluorescence, basal, 24 h, PK04 Diversity Set, profiling panel (AID 1174). Further: test concentration not given here. The conditions noted are these: higher = more signal, called active from +8 up or from −8 down.
For assay [14], the target named is Dihydroorotate dehydrogenase (quinone), mitochondrial (Plasmodium falciparum (isolate 3D7)) (UniProt Q08210). Description: inhibition of P. falciparum DHODH – biochemical, C-terminal His tag, absorbance 600 nm, primary screen (AID 1175).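 Further: recombinant parasite enzyme with a five histidine tag at its C terminus; test concentration not given here.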 The conditions noted are these: PfDHODH enzyme, DCIP absorbance 600 nm; higher = more signal, called active from +8 up or from −8 down.

A short description of assay [15]: inhibition of PAO1 biofilm formation – strain PAO1, LB-PBS medium, absorbance 600 nm, primary screen (AID 1176). Further: test concentration not given here. The conditions noted are these: P. aeruginosa PAO1 growth/biofilm, A600, 12 h; higher = more signal.
The nature of assay [16]: growth modulation of vineyard yeast isolate – strain RM11-1a, OD600, basal, 24 h, primary screen (AID 1177).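 Further: cultures grown under basal conditions with no added stressor; test concentration not given here.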 The conditions noted are these: S. cerevisiae RM11-1a growth, OD600, 24 h; higher = more signal, called active from +8 up or from −8 down.
The nature of assay [17]: growth of efflux-deficient E. coli DRC39 – strain DRC39, OD650, 24 h, E. coli filamentation inducers, primary screen (AID 1178).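 Further: growth measured as culture turbidity by optical density at 650 nm; test concentration not given here.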 The conditions noted are these: E. coli DRC39 acrAB, higher = more signal, called active from +8 up or from −8 down.
Assay [18] in a line: growth of efflux-deficient E. coli DRC39 – strain DRC39, OD650, 48 h, E. coli filamentation inducers, primary screen (AID 1179).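 Further: screen aims at cell division blockers that make cells filament.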 The conditions noted are these: E. coli DRC39 delta-acrAB growth, higher = more signal, called active from +8 up or from −8 down.
Assay [19] is described as follows: viability profiling in RPMI8226 myeloma cells – cell-based, resazurin fluorescence, basal, 24 h, PK04 Diversity Set, profiling panel (AID 1180).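 Further: RPMI8826 multiple myeloma cell line at 5000 cells per well; test concentration not given here.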 The conditions noted are these: higher = more signal.
Assay [20] has as its target E3 ubiquitin-protein ligase XIAP (Homo sapiens) (UniProt P98170). Description: small molecules binding XIAP protein – biophysical, small-molecule microarray, fluorescence 635 nm, primary screen (AID 1181).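 Further: score merges 667 nm emission and signal to noise over triplicate slides.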 The conditions noted are these: higher = more signal.

This passage reports z-score and composite z-score results from PubChem BioAssay.

Active and inactive are the calls of the source. Unless noted, how the calls were made is not given here.

Sequence of E3 ubiquitin-protein ligase XIAP (Homo sapiens) (P98170 whole entry, looked up): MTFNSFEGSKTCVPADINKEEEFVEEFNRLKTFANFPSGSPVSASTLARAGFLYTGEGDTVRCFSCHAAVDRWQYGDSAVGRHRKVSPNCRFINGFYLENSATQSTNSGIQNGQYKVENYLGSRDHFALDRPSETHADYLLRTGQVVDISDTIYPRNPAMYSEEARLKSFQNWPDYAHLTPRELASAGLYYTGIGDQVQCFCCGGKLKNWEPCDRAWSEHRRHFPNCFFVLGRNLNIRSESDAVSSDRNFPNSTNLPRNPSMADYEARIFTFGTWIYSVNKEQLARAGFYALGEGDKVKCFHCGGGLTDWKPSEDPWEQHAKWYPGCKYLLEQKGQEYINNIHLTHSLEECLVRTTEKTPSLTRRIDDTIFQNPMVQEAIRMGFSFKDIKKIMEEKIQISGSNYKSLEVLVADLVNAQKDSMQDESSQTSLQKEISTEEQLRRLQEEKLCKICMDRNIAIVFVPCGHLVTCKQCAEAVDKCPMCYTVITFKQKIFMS
Sequence of Dihydroorotate dehydrogenase (quinone), mitochondrial (Plasmodium falciparum (isolate 3D7)) (Q08210 whole entry, looked up): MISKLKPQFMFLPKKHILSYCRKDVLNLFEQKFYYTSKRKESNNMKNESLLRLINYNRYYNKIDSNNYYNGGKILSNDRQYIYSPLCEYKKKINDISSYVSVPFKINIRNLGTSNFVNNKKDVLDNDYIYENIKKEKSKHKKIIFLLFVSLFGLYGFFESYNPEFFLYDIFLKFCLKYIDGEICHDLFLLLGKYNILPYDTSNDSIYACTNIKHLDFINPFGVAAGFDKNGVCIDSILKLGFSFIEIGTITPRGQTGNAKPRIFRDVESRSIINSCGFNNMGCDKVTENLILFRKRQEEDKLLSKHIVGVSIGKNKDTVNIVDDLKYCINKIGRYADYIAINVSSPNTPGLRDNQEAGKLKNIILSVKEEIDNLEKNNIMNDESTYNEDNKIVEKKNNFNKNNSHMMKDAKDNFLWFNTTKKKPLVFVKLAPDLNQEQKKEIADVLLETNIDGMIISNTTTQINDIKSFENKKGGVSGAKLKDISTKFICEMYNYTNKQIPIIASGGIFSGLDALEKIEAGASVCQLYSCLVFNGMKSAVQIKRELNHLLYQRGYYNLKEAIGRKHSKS

As to `NC(=O)NCC#Cc1ccc2c(c1)[C@]1(C(=O)N2)[C@H](C(=O)N2CCCCCCC2)[C@H]2C(=O)O[C@H](c3ccccc3)[C@H](c3ccccc3)N2[C@@H]1c1ccc(OCCO)cc1`, the z-score in [1] was -0.0962; in assay [2], -0.15; in assay [3], -1.09; in [4], -0.682; in assay [5], -0.365; in assay [6], -1.79. In addition, the z-score in [7] is -2.9 (inactive); in assay [8], -0.165; in [9], -0.781; in [10], -0.316 (inactive); in assay [11], -0.3; in [12], 1.84 (inactive). Besides, the z-score was -0.36 (inactive) in assay [13]; 2.1 (inactive) in assay [15]; 2.12 (inactive) in assay [16]; 0.049 (inactive) in assay [17]; -0.318 (inactive) in assay [18]; -0.831 in assay [19]. Further, the figures for the composite z-score in [14] and in assay [20] were 0.835 (inactive) and 0.0368, respectively.
`COc1ccc(C(=O)Nc2cccc(CN3C(=O)[C@]4(O[C@H](CC(=O)N5CCC[C@H]5CO)[C@@H]([Si](C)(C)c5ccc(OC)cc5)[C@@H]4C)c4ccccc43)c2)cc1`: the z-score in assay [1] was -0.806; in assay [2], 0.902; in assay [3], -3.13; in [4] it was -2.71; in assay [5], -4.33; in assay [6] it was -1.73. The z-score was 0.248 (inactive) in assay [7]; -1.1 in assay [8]; -1.64 in [9]; -2.2 (inactive) in assay [10]; -1.72 in assay [11]; -0.268 (inactive) in [12]. For the same compound, the z-score in [13] was -2.7 (inactive); in [15] it was 0.0943 (inactive); in assay [16] it was 0.312 (inactive); in [17], 0.951 (inactive); in [18] it was 0.441 (inactive); in [19] it was -4.84. The figures for the composite z-score in [14] and in assay [20] were -2.54 (inactive) and -0.0998, respectively.
Consider `CCCCC=C[C@@H](NC(=O)c1cccs1)c1ccccc1`, for which the z-score in assay [1] was -2.03; in [2], -0.906; in assay [3] it was -1.92; in [4], -1.66; in assay [5], -4.69; in [6], -0.503. The z-score is 0.482 (inactive) in assay [7]; -0.817 in [8]; -1.73 in assay [9]; -1.49 (inactive) in assay [10]; 0.327 in assay [11]; 0.822 (inactive) in assay [12]. Besides, the z-score is -0.321 (inactive) in assay [13]; 0.191 (inactive) in assay [15]; 1 (inactive) in assay [16]; 0.659 (inactive) in [17]; 0.955 (inactive) in assay [18]; -1.95 in assay [19]. Also, the values for the composite z-score in [14] and in [20] were 0.0375 (inactive) and -0.0426, respectively.
For `CC(C)c1ccc(NN2C(C(O)c3c(F)cccc3Cl)C=CC3C(=O)N(c4ccccc4)C(=O)C32)cc1` (stereo not given), the z-score in [1] is -0.755; in [2] it was 0.205; in assay [3], -0.314; in assay [4] it was -0.414; in assay [5] it was -1.32; in assay [6] it was -2.03. Also, the z-score is -2.25 (inactive) in assay [7]; -0.738 in assay [8]; 0.584 in [9]; -1.71 (inactive) in assay [10]; -1.59 in [11]; -0.134 (inactive) in [12]. The z-score in [13] is -1.35 (inactive); in [15], 0.807 (inactive); in assay [16], 1.5 (inactive); in assay [17], -0.576 (inactive); in assay [18], -0.895 (inactive); in assay [19] it was -1.42. Also, the composite z-score in assay [14] was 1.36 (inactive); in assay [20] it was -0.132.
As for `Cc1cc(C)cc(N2C(=O)CS(=O)(=O)C2c2cccc([N+](=O)[O-])c2)c1` (stereo not given), the z-score in [1] is 1.26; in assay [2], 0.869; in [3] it was 1.41; in assay [4] it was 0.871; in [5] it was 1.47; in assay [6] it was 0.994. The z-score is 0.76 (inactive) in assay [7]; -0.327 in assay [8]; -0.744 in [9]; -0.913 (inactive) in [10]; -0.0507 in assay [11]; -0.658 (inactive) in assay [12]. Besides, the z-score in assay [13] was -0.208 (inactive); in assay [15] it was -0.407 (inactive); in [16], -0.438 (inactive); in assay [17], 0.899 (inactive); in assay [18], 1.04 (inactive); in assay [19], -0.194. The results for the composite z-score in [14] and in [20] were -2.1 (inactive) and -0.22, respectively.
`CC(C)Cc1ccc(CN2CC[C@@H](NS(=O)(=O)c3ccccc3)C2)cc1`: the z-score is -0.977 in assay [1]; -0.568 in [2]; -1.63 in assay [3]; -3.18 in [4]; -3.72 in assay [5]; -1.13 in [6]. For the same compound, the z-score in [7] was 0.787 (inactive); in assay [8] it was -0.414; in [9], -2.29; in assay [10], -0.235 (inactive); in [11], -0.788; in assay [12], -14.2 (active). Also, the z-score in [13] was -1.73 (inactive); in [15], -0.0126 (inactive); in assay [16] it was -1.21 (inactive); in assay [17], -20.5 (active); in assay [18], -19.9 (active); in assay [19] it was -1.03. The results for the composite z-score in assay [14] and in assay [20] were -0.371 (inactive) and -0.178, respectively.
Turning to `COc1ccc([Si](C)(C)[C@@H]2[C@@H](CC(=O)N(CCO)Cc3ccccc3)O[C@]3(C(=O)N(C)c4ccccc43)[C@H]2C)cc1`, the z-score in [1] was -0.664; in assay [2], 0.349; in assay [3], -1.58; in [4], -2.68; in [5], -3.74; in [6] it was -0.494. The z-score in assay [7] was -1.44 (inactive); in assay [8] it was -1.12; in assay [9] it was -0.319; in [10] it was -1.78 (inactive); in [11] it was -1.36; in assay [12], -0.599 (inactive). Further, the z-score was -1.64 (inactive) in assay [13]; 0.708 (inactive) in [15]; 0.975 (inactive) in assay [16]; -0.284 (inactive) in assay [17]; -0.896 (inactive) in assay [18]; -1.49 in assay [19]. For the same compound, the composite z-score in [14] is -0.688 (inactive); in assay [20] it was -0.0853.
Take `O=C1O[C@@H](c2ccccc2)[C@@H](c2ccccc2)N2[C@@H](c3ccc(O)cc3)[C@]3(C(=O)Nc4ccc(C#CC5(O)CCCCCC5)cc43)[C@@H](C(=O)N3CCCCCCC3)[C@H]12`: the z-score was 0.476 in [1]; 0.49 in [2]; 1.04 in [3]; 0.0939 in assay [4]; -1.34 in assay [5]; -1.36 in [6]. Moreover, the z-score is 0.076 (inactive) in assay [7]; -0.764 in assay [8]; -0.664 in [9]; -0.314 (inactive) in assay [10]; 0.366 in assay [11]; -0.479 (inactive) in assay [12]. For the same compound, the z-score was -0.895 (inactive) in assay [13]; 1.89 (inactive) in [15]; 0.141 (inactive) in assay [16]; -0.284 (inactive) in [17]; 0.38 (inactive) in assay [18]; -0.884 in assay [19]. For the same compound, the values for the composite z-score in assay [14] and in assay [20] were 0.916 (inactive) and 0.479, respectively.
As for `O=C(CS)NCCCCCCNC(=O)[C@@H]1C[C@@H]2C(=O)N3CCC[C@H]3C(=O)N2[C@@H]1c1ccc(O)cc1`, the z-score in assay [1] was -1.09; in [2], 0.519; in assay [3], -0.507; in assay [4] it was 0.16; in assay [5], 0.412; in assay [6] it was -1.57. Further, the z-score in assay [7] was -0.124 (inactive); in [8], 0.653; in assay [9] it was 0.0659; in [10], -0.331 (inactive); in assay [11], -0.564; in [12] it was 0.784 (inactive). Also, the z-score in assay [13] was 0.357 (inactive); in assay [15] it was -0.158 (inactive); in assay [16] it was 1.24 (inactive); in assay [17], -0.0727 (inactive); in assay [18], -0.313 (inactive); in assay [19], -0.449. For the same compound, the composite z-score in assay [14] was 0.586 (inactive); in assay [20], 0.0153.
